In PubChem BioAssay (NCI) one finds growth data, which are given here for 13 compounds.

Some test systems named below: NCI-H23 lung; NCI-H226 lung; NCI-H322M lung; HOP-62 NSCLC; NCI-H460 lung; HOP-92 NSCLC; NCI-H522 lung; A549/ATCC NSCLC; 786-0 renal; COLO 205 colon.
What all share (experiment): NCI-60 one-dose screen, 48 h (100 = growth as untreated, 0 = no growth, -100 = all killed)
Conditions in all cases: 10 µM unless noted

Molecules are shown by their SMILES. About 83,000 compounds went through this panel and 20% of them were active in at least one assay; those are over-represented in the sample as a whole.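 Plates (96-well) were seeded with cells, treated with compound at one concentration, and incubated for 48 hours before percent growth was determined.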 Unmarked numbers belong to inactive results. Calls of active or inactive are those of the source. Rule for the calls: active = growth percent below 10; inactive = the rest.

Turning to `Clc1ccccc1Nc1nnc(-c2ccncc2)s1`, the growth is 102% in the assay with NCI-H23 lung; 101% in the assay on NCI-H226 lung; 93.7% with NCI-H322M lung; 118% in the assay with HOP-62 NSCLC; 99.7% in the assay on NCI-H460 lung; 93.9% in the assay on HOP-92 NSCLC. The growth in the assay with NCI-H522 lung was 98.6%; in the assay on A549/ATCC NSCLC, 95%; with 786-0 renal, 80.2%; in the assay on COLO 205 colon it was 114%.

On to `SCc1ccc(CS)cc1`, for which the growth in the assay with NCI-H23 lung was 106%; with NCI-H226 lung it was 109%; in the assay with NCI-H322M lung it was 98.2%; in the assay with HOP-62 NSCLC, 102%; with NCI-H460 lung it was 108%; with HOP-92 NSCLC, 77.2%. In addition, the growth was 108% in the assay on NCI-H522 lung, 110% in the assay with A549/ATCC NSCLC, 98.1% in the assay on 786-0 renal and 116% in the assay on COLO 205 colon.

As for `Clc1cn2cc(-c3ccc(Cl)c(Cl)c3Cl)nc2s1`, the growth in the assay with NCI-H23 lung is 92.7%; in the assay on NCI-H226 lung, 90.1%; in the assay with NCI-H322M lung it was 91.9%; in the assay with HOP-62 NSCLC, 86.7%; with NCI-H460 lung, 109%; in the assay with HOP-92 NSCLC, 85.8%. Also, the growth with NCI-H522 lung is 91.4%; in the assay with A549/ATCC NSCLC, 103%; in the assay on 786-0 renal it was 99.9%; with COLO 205 colon, 106%.

For `CCOC(=O)c1ccc(NCCC(=O)O)cc1`, the growth in the assay with NCI-H23 lung is 107%; in the assay on NCI-H226 lung it was 100%; in the assay with NCI-H322M lung, 104%; in the assay on HOP-62 NSCLC it was 95.9%; with NCI-H460 lung it was 116%; in the assay with HOP-92 NSCLC, 89.4%. The growth is 91.3% in the assay with NCI-H522 lung, 103% in the assay with A549/ATCC NSCLC, 96.2% with 786-0 renal and 121% in the assay on COLO 205 colon.

Take `NC(N)=N/N=C\c1ccc(OCc2ccccc2)cc1`: the growth is 84% with NCI-H23 lung; 46.4% in the assay on NCI-H226 lung; 93.4% with NCI-H322M lung; 62.8% in the assay on HOP-62 NSCLC; 96.4% in the assay on NCI-H460 lung; 40.2% in the assay on HOP-92 NSCLC. Further, the growth with NCI-H522 lung is 77.3%; in the assay with A549/ATCC NSCLC it was 82.8%; in the assay with 786-0 renal it was 81.7%; in the assay on COLO 205 colon, -62.8% (active).

Regarding `CCN(CC)c1ccc(C(=N)c2ccc(N(C)C)cc2)cc1`, the growth is -23.3% (active) with NCI-H23 lung; 16.4% with NCI-H226 lung; 60.6% in the assay on NCI-H322M lung; 7.49% (active) with HOP-62 NSCLC; 0.221% (active) with NCI-H460 lung; -21% (active) in the assay with HOP-92 NSCLC. The growth is -13.5% (active) in the assay with NCI-H522 lung, 28.6% in the assay on A549/ATCC NSCLC, 7.03% (active) with 786-0 renal and -54.5% (active) with COLO 205 colon.

As for `Cc1cc(O)c(C2=NN(c3ccc(S(N)(=O)=O)cc3)C(c3ccc(Cl)cc3)C2)c(C)c1Cl` (stereo not given), the growth was 78.8% in the assay with NCI-H23 lung; 106% in the assay with NCI-H226 lung; 75.3% with NCI-H322M lung; 84.3% in the assay on HOP-62 NSCLC; 3.35% (active) in the assay with NCI-H460 lung; 21.3% in the assay on HOP-92 NSCLC. Besides, the growth is 57.7% with NCI-H522 lung, 33.2% with A549/ATCC NSCLC, 43.3% with 786-0 renal and 30.8% in the assay with COLO 205 colon.

For `CN(C)CCOc1nc2c3cccnc3cc(-c3cccc(Cl)c3)c2c2ncccc12`, the growth with NCI-H23 lung was 31.2%; with NCI-H226 lung it was 40.5%; in the assay with NCI-H322M lung, 44.9%; in the assay with HOP-62 NSCLC, 44.4%; with NCI-H460 lung it was -49.8% (active); in the assay with HOP-92 NSCLC, 42.7%. Also, the growth was 34.1% in the assay on NCI-H522 lung, 22% in the assay on A549/ATCC NSCLC, 21.8% in the assay with 786-0 renal and -65.4% (active) in the assay on COLO 205 colon.

As for `Nc1ccc(C(OC(=O)c2cc3ccccc3c(Cc3c(O)c(C(=O)OC(c4ccc(N)cc4)(c4ccc(N)cc4)c4ccc(N)cc4)cc4ccccc34)c2O)(c2ccc(N)cc2)c2ccc(N)cc2)cc1`, the growth is 9.92% (active) in the assay with NCI-H23 lung; 30.8% in the assay with NCI-H226 lung; 3.77% (active) in the assay with NCI-H322M lung; 6.24% (active) with HOP-62 NSCLC; 1.82% (active) with NCI-H460 lung; -6.69% (active) in the assay with HOP-92 NSCLC. Also, the growth with NCI-H522 lung was 9.97% (active); in the assay on A549/ATCC NSCLC, 10.7%; with 786-0 renal, 23.5%; in the assay on COLO 205 colon it was -83.7% (active).

As to `CC1(C)C2CCC(O)(C(=O)O)C1C2` (stereo not given), the growth in the assay with NCI-H23 lung was 113%; in the assay with NCI-H226 lung it was 113%; in the assay on NCI-H322M lung, 95.9%; in the assay on HOP-62 NSCLC, 113%; in the assay with NCI-H460 lung, 116%; in the assay with HOP-92 NSCLC it was 117%. Further, the growth was 117% with NCI-H522 lung, 111% in the assay on A549/ATCC NSCLC, 107% with 786-0 renal and 127% with COLO 205 colon.

`O=[N+]([O-])c1cccc([I+]c2ccccc2)c1`: the growth with NCI-H23 lung was 49.8%; in the assay on NCI-H226 lung, 59%; in the assay on NCI-H322M lung it was 76.6%; with HOP-62 NSCLC it was -26.8% (active); in the assay with NCI-H460 lung, 18.2%; in the assay with HOP-92 NSCLC, 93.6%. Moreover, the growth in the assay on NCI-H522 lung was 50.3%; in the assay on A549/ATCC NSCLC, 47.7%; in the assay on 786-0 renal, 70.8%; in the assay with COLO 205 colon, 40.1%.

As to `Clc1ncnc2scc(C3COc4ccccc4O3)c12` (stereo not given), the growth in the assay on NCI-H23 lung is 95.9%; in the assay with NCI-H226 lung, 75.3%; in the assay on NCI-H322M lung, 98.6%; in the assay with HOP-62 NSCLC, 105%; with NCI-H460 lung, 106%; in the assay on HOP-92 NSCLC, 78.9%. Besides, the growth was 53.6% in the assay with NCI-H522 lung, 95.5% in the assay on A549/ATCC NSCLC, 104% in the assay on 786-0 renal and 100% in the assay with COLO 205 colon.

`Cc1cc2nc3c(=O)[nH]c(=O)nc-3n(CC=O)c2cc1C`: the growth in the assay with NCI-H23 lung was 108%; in the assay on NCI-H226 lung, 91%; with NCI-H322M lung it was 110%; in the assay on HOP-62 NSCLC it was 106%; in the assay with NCI-H460 lung, 106%; in the assay with HOP-92 NSCLC, 293%. For the same compound, the growth is 107% in the assay with NCI-H522 lung, 115% in the assay on A549/ATCC NSCLC, 105% with 786-0 renal and 128% in the assay with COLO 205 colon.
